Screening data as filed in PubChem.
Sampled rows, rich in hits. Any-hit rate of the full collection: about 4.8%.
DAX1 inh-1: inhibits human nuclear receptor DAX1. P51843. HEK293 Gal4-DAX1 luciferase reporter, luminescence. inhibition, % at 6.75 µM. hit rate 0.99% among 340,000;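 active = inhibition above the mean over all tested compounds plus 3 SD, cut at about 4.2% in these data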;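 note: inhibition shows as a rise in luminescence from relieved DAX1 repression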
Target sequence (P51843 207-470 limits assumed): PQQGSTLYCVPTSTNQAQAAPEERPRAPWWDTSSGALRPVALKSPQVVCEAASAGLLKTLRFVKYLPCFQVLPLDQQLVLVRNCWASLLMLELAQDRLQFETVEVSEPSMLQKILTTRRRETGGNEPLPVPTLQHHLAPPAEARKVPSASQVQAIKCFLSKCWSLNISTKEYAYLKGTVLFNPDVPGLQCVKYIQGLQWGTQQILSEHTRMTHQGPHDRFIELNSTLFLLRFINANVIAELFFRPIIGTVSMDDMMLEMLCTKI
hgDAF-12 ag: agonists of H. glycines DAF-12 nuclear receptor; HEK293 GAL4-hgDAF12 UAS-luciferase reporter, agonist luminescence; normalized to butyrate control; AID 687014; hit rate 1.8% among 370,000; activation, % at 6.8 µM;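 active = activation above a cutoff set at the mean of all screened compounds plus 3 SD, cut at about 10% in these data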
hcDAF12 agonist: activators of H. contortus DAF-12 nuclear receptor. HEK293 hcDAF-12 lit1-tk-luc reporter, luminescence; 0% DMSO, 100% Δ7-dafachronic acid. activation, % at 6.8 µM. hit rate 1.4% among 370,000. AID 652067;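 active = activation above the mean of all tested compounds plus 3 SD, cut at about 5.5% in these data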
ssDAF12 agonist: S. stercoralis DAF-12 activation, primary screen. activation, % at 6.8 µM. HEK293 ssDAF-12/GRIP1 lit1-tk-luc reporter, luminescence; % of 3 µM dafachronic acid response. hit rate 1% among 370,000;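 active = activation above the mean over all tested compounds plus 3 SD, cut at about 0.9% in these data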
SMARCA2 activ: activators of SMARCA2 function. MG213 cells, MMTV-luciferase reporter, dexamethasone, overnight. activation, % at 9.1 µM. hit rate 1% among 370,000. AID 652017; in the data active = activation above about 7.8%
DAX1 inh-2: inhibitors of DAX1 repression of SF-1 activated StAR promoter; hit rate 1.1% among 370,000; inhibition, % at 6.8 µM; HEK293T StAR-luciferase reporter, SF-1/DAX-1 repression relief;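 active = inhibition above the mean over all tested compounds plus 3 SD, cut at about 3.6% in these data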;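 note: higher inhibition means more luminescence from relief of DAX-1 repression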
SMARCA2 conf: confirmation of SMARCA2 (BRM) function activators; MG213 cells, MMTV-luciferase with dexamethasone, luminescence, overnight; MG213 cells expressing E1A, Rb sequestered; DMSO wells 0%, reference activator 100%; activation, % at 9.1 µM; shares compounds with SMARCA2 activ; hit rate 30% among 3,500; AID 652260;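 active = activation above its plate's cutoff, the mean activation of tested wells plus 3 SD, cut at about 7.9% in these data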
VP16 Luc act: activates GAL4-VP16 luciferase, flagging SMARCA2 activator hits. shares compounds with SMARCA2 activ. HEK293 GAL4-VP16 pG5luc reporter, luciferase luminescence; scaled: DMSO wells 0%, SAHA wells 100%. activation, % at 9.1 µM. hit rate 41% among 3,500;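 active = activation above the solvent-only control well mean plus 3 SD, averaged across control plates, cut at about 5.2% in these data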
Of the large screens only hits and unclear results are named; the others gave an inactive call (follow-up assays come after a bar, where shown).

CCOC(=O)/C=C1\CC(C(=O)OCC)Oc2c(OC)cccc21 (stereo unspecified)	SMARCA2 activ 9.6 | SMARCA2 conf inactive | VP16 Luc act inactive
O=c1c2ccccc2sn1-c1ccccc1	none
CC(C)(C)CCN1CCC(CN2CCNC2=S)CC1	none
Cc1cc(C)nc(Sc2nc(Cl)nc(N(c3ccccc3)c3ccccc3)n2)n1	SMARCA2 activ 8.3 | SMARCA2 conf 9.2 | VP16 Luc act inactive
O=C(O)c1ccc(/C=C/c2nc3ccccc3c(=O)[nH]2)cc1	none
O=C(CSc1nnc(SCC(=O)c2ccco2)s1)c1ccco1	none
COc1ccc(/C=N/N=C2/NC(=O)C(c3ccccc3)(c3ccccc3)S2)cc1	SMARCA2 activ 8.3 | SMARCA2 conf inactive | VP16 Luc act inactive
O=C(O)C1CSC2(CCN(Cc3ccccc3)CC2)N1 (stereo unspecified)	none
COc1ccc(OC)c(S(=O)(=O)N2C(C)CCCC2C)c1 (stereo unspecified)	none
CCN(CC)C(=O)Oc1ccc2c(=O)c(-c3ccccc3)coc2c1	hgDAF-12 ag 11.5, SMARCA2 activ 12.7, DAX1 inh-2 4.1 | SMARCA2 conf inactive | VP16 Luc act 11.4
O=C(COc1ccc(F)cc1)N1CCC(c2ccccc2)C1 (stereo unspecified)	SMARCA2 activ 8.4 | SMARCA2 conf inactive | VP16 Luc act 7.9
O=C(CC(=O)c1ccncc1)c1ccccc1	none
COc1ccccc1NCC(=O)N/N=C/C=C/c1ccccc1	none
CC(=O)Nc1ccc(-c2nc3c(C)cccc3[nH]2)cc1	SMARCA2 activ 12.5 | SMARCA2 conf 19.9 | VP16 Luc act 16.8
COc1cc(OC)cc(C(=O)N2CCN(C(=O)c3ccc(OC)c(OC)c3)CC2)c1	none
CCc1ccc(-n2c(=O)c3ccccc3n(CC(=O)NCc3ccco3)c2=O)cc1	SMARCA2 activ 8.6 | SMARCA2 conf inactive | VP16 Luc act inactive
CCSc1nnc(NC(=O)/C=C/c2ccco2)s1	hcDAF12 agonist 6.0, SMARCA2 activ 10 | SMARCA2 conf inactive | VP16 Luc act 7.8
CC(=O)Nc1ccc(C(=O)OCCC(C)C)cc1	SMARCA2 activ 8.9 | SMARCA2 conf inactive | VP16 Luc act inactive
Clc1ccc(-c2nnc(-c3cccc4ccccc34)o2)cc1	none
N=c1n(CC(=O)c2ccc(Br)s2)c2ccccc2n1Cc1ccccc1	SMARCA2 activ 8.2 | SMARCA2 conf 22.6 | VP16 Luc act inactive
CCCCn1c(NC(=O)C2CCCCC2)nc2ccccc21	none
CCOc1ccc2nc(NC(=O)CN3CCN(CC)CC3)sc2c1	none
O=c1c2ccccc2n(CC(O)CN2CCCCC2)c2ccccc12 (stereo unspecified)	SMARCA2 activ 9.4 (no result: DAX1 inh-1) | SMARCA2 conf inactive | VP16 Luc act inactive
CCN(CC)CCNC(=O)Cc1c(C(=O)O)n(C)c2ccccc12	SMARCA2 activ 9.5 | SMARCA2 conf inactive | VP16 Luc act inactive
COc1ccc(NC(=O)C2CCCN(c3ncccn3)C2)cc1 (stereo unspecified)	SMARCA2 activ 8.4 | SMARCA2 conf inactive | VP16 Luc act 5.2
O=C(COC(=O)C12CC3CC(CC(O)(C3)C1)C2)Nc1ccc(Br)cc1F	SMARCA2 activ 9.4 | SMARCA2 conf inactive | VP16 Luc act 8.2
CCOc1cc2oc(=O)c3c(c2cc1Cl)CCC3	none
Cc1ccccc1CSc1n[nH]c(NS(=O)(=O)c2ccccc2)n1	SMARCA2 activ 8.0 | SMARCA2 conf inactive | VP16 Luc act inactive
S=C1NNC2(CC3CC2C2CCCC32)NN1 (stereo unspecified)	none
S=C(NCCN1CCOCC1)Nc1ccc(Nc2ccccc2)cc1	none
Cc1ccc(C)c(NC(=O)c2cc(-c3cc(C)c(C)cc3O)n[nH]2)c1	SMARCA2 activ 11 | SMARCA2 conf inactive | VP16 Luc act 5.9
COC(=O)/C(C#N)=C/c1ccc(OC(=O)c2ccccn2)cc1	none
C/C=C/C=N\NC(=O)c1ccncc1	SMARCA2 activ 8.2 | SMARCA2 conf inactive | VP16 Luc act inactive
C=C(C)C1CC=C(C)/C(=N/NC(=O)COc2ccc(C)cc2)C1 (stereo unspecified)	none
O=C(CN1CCCCC1)N=Nc1c(O)[nH]c2ccccc12	none
Brc1ccc(/C=C/C=N/Nc2nc3ccccc3s2)cc1	SMARCA2 activ 13 | SMARCA2 conf inactive | VP16 Luc act 8.7
COc1ccc2cc3cc(C(=O)NC(C)C)oc3nc2c1	SMARCA2 activ 9.1 | SMARCA2 conf inactive | VP16 Luc act inactive
C/C(=N/NC(=O)c1cc2ccccc2cc1O)C1C(=O)c2ccccc2C1=O	none
COc1cc(CNc2ccc3[nH]c(=O)[nH]c3c2)ccc1OCc1cccc(C)c1	none
CCO[C@@H]1OC(C(=O)O)=C[C@H](C)[C@H]1CCCO	none
O=c1ccc(Cc2ccccn2)n[nH]1	SMARCA2 activ 9.5 | SMARCA2 conf inactive | VP16 Luc act inactive
Cn1c(=O)n(CCOc2ccc([N+](=O)[O-])cc2)c2ccccc21	none
CC(=O)N/C(=N/c1nc(C)cc(C)n1)Nc1ccc(C)cc1Cl	none
C/C(CC(=O)Nc1ccc2c(c1)OCCO2)=N\NC(=O)c1ccccc1F	SMARCA2 activ 8.7 | SMARCA2 conf inactive | VP16 Luc act inactive
COc1ccc(-c2nc(-c3ccncc3)no2)cc1OC	SMARCA2 activ 12 | SMARCA2 conf inactive | VP16 Luc act 8.8
Cc1cc(C)c(C#N)c(SCc2cc3c(cc2Cl)OCO3)n1	SMARCA2 activ 13.1 | SMARCA2 conf inactive | VP16 Luc act inactive
O=C(COC(=O)c1ccc(S(=O)(=O)N2CCCC2)cc1)Nc1cccc(F)c1	SMARCA2 activ 10.4 | SMARCA2 conf inactive | VP16 Luc act inactive
COc1ccc(N(CCCN2C(=O)c3cccc4cccc(c34)C2=O)C(=O)c2ccncc2)cc1	SMARCA2 activ 8.0 | SMARCA2 conf inactive | VP16 Luc act inactive
C/C(=N\NC(=S)Nc1ccccc1C)C1Cc2ccccc2C(=O)O1 (stereo unspecified)	none
Cc1cc(C(=O)OCC(=O)NC2CCC(C)CC2)c(C)o1 (stereo unspecified)	none
Cc1ccc(NC(=O)CCC(=O)c2cccs2)c(O)c1	SMARCA2 activ 10.4 | SMARCA2 conf inactive | VP16 Luc act inactive
COCCN(Cc1ccccc1)C(=O)c1cc(S(=O)(=O)N2CCCCCC2)ccc1OC	none
